Compound activity deposited in PubChem BioAssay by several laboratories.
ERb SRC1 inh: inhibitors of ERβ-SRC1 coactivator interaction, primary screen, biochemical, TR-FRET, ERβ LBD, SRC-1 peptide. AID 633, 2007. inhibition, % at 25.6 µM. 86,000 compounds, 1.3% hits. TR-FRET ER-beta LBD / SRC1-Cy5 peptide binding; receptor agonist-loaded with 1 µM estradiol. Estrogen receptor beta (Homo sapiens), Q92731;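 active means compounds whose percent inhibition of the receptor-coactivator binding signal exceeds about 50% in the single-dose screen, limit read from the data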
ERa coact inh: ERα–SRC-1 coactivator interaction inhibitors, primary screen, biochemical, TR-FRET, ERα LBD, estradiol-bound; TR-FRET ER-alpha LBD / SRC-1 peptide; inhibition, % at 25.6 µM; 86,000 compounds, 1.7% hits; in the data active means inhibition above about 50%
FAK inh: FAK kinase inhibitors, primary screen, biochemical. biochemical FAK kinase activity assay. Focal adhesion kinase 1 (Homo sapiens), Q05397. AID 727, 2007. 97,000 compounds, 0.84% hits. inhibition, %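 (tested at 7 µM)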; in the data active means inhibition above about 19%
Smad3 inh: Smad3/FoxH1 peptide binding inhibitors, primary screen, biochemical, TR-FRET | Mothers against decapentaplegic homolog 3 (Homo sapiens), P84022 | inhibition, % at 25 µM | 88,000 compounds, 0.29% hits | TR-FRET Smad3/Dy647-FoxH1 peptide binding, europium anti-His;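 active means compounds that reduce the energy-transfer binding signal between the protein and its labelled peptide by more than half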
Target sequence (P84022 whole entry, looked up): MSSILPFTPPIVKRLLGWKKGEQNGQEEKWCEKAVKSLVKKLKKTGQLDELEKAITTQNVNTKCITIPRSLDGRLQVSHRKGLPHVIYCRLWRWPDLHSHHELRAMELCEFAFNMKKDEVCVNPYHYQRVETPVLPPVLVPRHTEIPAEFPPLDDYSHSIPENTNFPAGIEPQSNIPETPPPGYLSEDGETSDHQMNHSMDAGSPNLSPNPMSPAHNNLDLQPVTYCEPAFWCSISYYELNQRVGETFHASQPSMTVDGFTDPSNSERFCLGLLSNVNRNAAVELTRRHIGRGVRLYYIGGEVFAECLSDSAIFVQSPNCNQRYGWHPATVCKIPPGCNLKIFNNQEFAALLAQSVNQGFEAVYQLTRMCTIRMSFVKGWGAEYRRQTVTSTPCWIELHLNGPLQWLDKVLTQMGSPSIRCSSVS
ERa coact pot: enhancers of ERα–SRC-1 coactivator binding, primary screen, biochemical, TR-FRET, ERα LBD, low estradiol; Estrogen receptor (Homo sapiens), P03372; TR-FRET ERalpha-LBD/SRC-Cy5 coactivator binding, 2 h; 100 = basal binding, no effect; coactivator binding (% of control), % at 25.6 µM; 86,000 compounds, 1.3% hits; in the data active means activity above about 200%;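 further: binding measured in presence of low estradiol as agonist stimulus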
Numbers stand for hits; n = inactive; x = not tested or not shown; [ ] = remark or other dose. Rows were chosen to be rich in hits. Some 3.3% of all compounds tested hit in one or more screens of this group.

SMILES | ERb SRC1 inh | ERa coact inh | FAK inh | Smad3 inh | ERa coact pot
O=C(C1CCN(c2nnc(-n3cccc3)s2)CC1)N1CCN(Cc2ccc3c(c2)OCO3)CC1 | n | n | x | n | n
N#Cc1c(NC(=S)NC(=O)Cc2cccs2)sc2c1CCCCC2 | x | x | n | x | x
Cc1nn(C)cc1CN(C)C(=O)c1nn2c(c1Cl)NC(c1cccs1)CC2C(F)(F)F (stereo not given) | n | n | n | n | n
CCOc1ccccc1Nc1ccc(N)cc1S(=O)(=O)O | x | x | x | n | x
CCN1CCc2nc(NC(=O)C(c3ccccc3)c3ccccc3)sc2C1 | n | n | n | n | n
Clc1ccc(SCc2cn3ccsc3n2)cc1 | n | n | n | n | 366[fluorescence artefact?]
CCn1c(SCC(=O)O)nc2sc3c(c2c1=O)CCC3 | 91[fluorescence artefact?] | 91[fluorescence artefact?] | n | n | n
CCOC(=O)C1=C(O)/C(=C/c2cn(CC(=O)NCC3CCCO3)c3ccccc23)SC1=Nc1ccc(C)cc1 (stereo not given) | n | 78 | n | n | n
Cn1c(-c2ccc(N)cc2)nc2ccccc21 | n | n | n | n | 650[fluorescence artefact?]
Cc1ccc(NC2=C/C(=N\S(=O)(=O)c3cccs3)c3ccccc3C2=O)c(C)c1 | n | n | 40.8 | n | n
CC(C)c1ccccc1NC(=O)c1cnccn1 | n | n | n | n | n
COc1cccc(OCC(=O)Nc2c(C(=O)Nc3ccc(OC)cc3OC)oc3ccccc23)c1 | 50.1[fluorescence artefact?] | 72.9[fluorescence artefact?] | x | n | 219.8[fluorescence artefact?]
COc1cc(NC(=O)C2CCCN2C(=O)C2CCC(C)CC2)cc(OC)c1OC (stereo not given) | x | x | n | x | x
COC(=O)[C@H]1[C@@H]2C[C@H]3c4[nH]c5ccccc5c4CCN3C[C@H]2CC[C@@H]1O | x | x | x | n | x
Cc1ccc2oc(=O)c3cnn(CC(=O)N4CCN(c5ccccc5)CC4)c3c2c1 | n | n | n | n | n
Cc1cccc(-n2cnc(C(=O)N/N=C\c3ccc(Br)cc3)c2)n1 | n | n | n | n | 515[fluorescence artefact?]
O=c1c2c3nc4ccccc4nc3n(-c3cccc(F)c3)c2ncn1Cc1ccc2c(c1)OCO2 | 61[fluorescence artefact?] | 82[fluorescence artefact?] | x | n | n
COc1ccc(N2C(=O)[C@@H]3[C@H](C2=O)[C@H]2c4ccccc4C=CN2[C@@H]3C(=O)Nc2ccccc2)cc1 | n | n | n | n | n
CC1CCCN(C(=O)CSc2cnc3ccccc3n2)C1 (stereo not given) | x | x | n | x | x
CCn1cc(SCC(=O)NCc2ccc3c(c2)OCO3)c2ccccc21 | 53 | n | x | n | n
O=C(Nc1c(-c2ccccc2)nc2sccn12)c1ccccc1 | 71[fluorescence artefact?] | 72[fluorescence artefact?] | x | 51 | n
CCOC(=O)/C(=N\Nc1ccccc1)c1csc(Nc2ccc(C)cc2)n1 | n | n | n | n | n
CSc1ccccc1NC(=O)c1cnccn1 | n | 56[fluorescence artefact?] | n | n | n
CCC(=O)N1CCn2c1nc1ccccc12 | 55[fluorescence artefact?] | n | n | n | n
Cc1ccc(C(=O)ONc2ccc(N=O)cc2)cc1 | x | x | n | x | x
SMILES | ERb SRC1 inh | ERa coact inh | FAK inh | Smad3 inh | ERa coact pot
CCOC(=O)Cn1nc(C)n(-c2ccc(C(C)(C)C)cc2)c1=O | x | x | n | x | x
CN(C)S(=O)(=O)c1ccc(C(=O)Nc2nc(-c3cccs3)cs2)cc1 | n | n | n | n | n
CCc1ccc(CCC(=O)Nc2ccc(OC)cc2)o1 | n | n | n | n | n
Cc1cc(NC(=O)CSc2cn(CCNC(=O)c3ccc(Cl)cc3)c3ccccc23)no1 | n | 70 | x | n | n
CCn1c(CSc2nnc(-c3cccnc3)n2-c2ccccc2C)nc2cc(C(=O)O)ccc21 | n | n | n | n | 253
Cn1ccnc1SCC(=O)Nc1ccc2c(c1)COC2=O | n | n | n | n | n
CC(C)NC[C@@H](O)c1ccc(O)c2ncccc12 | x | x | x | n | x
Cc1c(C(=O)N2CCN(c3ccccc3)CC2)sc2ncnc(N3CCN(c4ccccc4)CC3)c12 | n | n | n | n | 400[fluorescence artefact?]
Nc1ncnc2nn([C@H]3O[C@@H](CO)[C@H](O)[C@H]3O)nc12 | x | x | x | n | x
CC(=O)C=NCC(=O)O | x | x | x | n | x
O=C1CC(C(=O)N2CCOCC2)C2(CCCCC2)O1 (stereo not given) | n | n | n | n | n
